Laboratory results as given in PubChem BioAssay AID493014 (National Center for Advancing Translational Sciences (NCATS), 2011).
Out of some 340,000 compounds screened, about 170 (0.05%) were called active. A call without a number means that no potency is given here. Roughly 26% stayed inconclusive and do not appear here. The call rests on the fitted dose curve; in most records, active means well fitted inhibition curve with a large enough effect in the signal ratio, with a control signal flat (not every such curve was filed as active); inconclusive means small, poorly fitted or top-dose-only effect, or effect the other way, or a change in a side signal; inactive means flat fitted curve, though single readings scatter; the % refers to the signal ratio. For the sample, actives were picked, then their nearest neighbours and some compounds at random.

Experiment: qHTS Assay to Find Inhibitors of Chronic Active B-Cell Receptor Signaling
Conditions: ABC-DLBCL IkBa-CBG/CBR reporter, luminescence ratio, 4 h; series mostly up to 46.1 µM
Excerpt: NIH Molecular Libraries Probe Production Network [MLPCN] NIH Chemical Genomics Center [NCGC] MLPCN Grant: 1 R03 DA031086-01A1 PI Name: Dr. R. Eric Davis NCGC Assay Overview: Diffuse large B-cell lymphoma (DLBCL) is the most common category of non-Hodgkin lymphoma, with ~20,000 new cases per year in the United States. DLBCL should be regarded as a collection of different neoplasms. Microarray gene expression analysis has defined two principal types of DLBCL, named for their similarity to normal B cell stages or activation states: a germinal center B-cell (GCB) type, and an activated B-cell (ABC) type. In ABC-DLBCL, a constitutive high-level activity of the NF-kappaB family of transcription factors has been observed (1) and NF-kappaB target genes are more highly expressed in ABC primary tumors than in GCB tumors. Functional studies have shown a constitutive high-level activity of the IkappaB (inhibitor of kappa-B) kinase (IKK) complex. […] Further analysis of DLBCL primary tumors for NF-kappaB target gene expression imply that although CARD11 is required for constitutive IKK activity in all ABC-DLBCL lines, mutations in CARD11 may be the root cause of IKK activation only in lines or tumors with such mutations. In other words, CARD11 mutations may explain NF-kappaB activation in only 10% of ABC-DLBCL cases. […] This process has been termed 'chronic active BCR signaling' (CABS). The goal of this screen is to find small-molecule inhibitors of the CABS pathway found in ABC-DLBCL lines using a cell-based assay that measures IkappaBalpa stability, which has already been extensively validated in the OCI-Ly3 line (PubChem AID:445; REF: 4). […] The assay uses green (CBG68) and red (CBR) emitting beetle luciferases [Chroma-GloTM developed by Promega Corp.] where the green luciferase is fused to IkappaBalpha and the red luciferase is present in its native state. Both luciferase genes are stably present in the TMD8 human ABC DLBCL cell line, but their expression is under the control of tetracycline-inducible promoters. Following the addition of doxycycline to induce expression of the luciferases, the green luminescence in control cultures rises only slowly because the CBG fusion partner IkappaBalpha is targeted by IKK activity for rapid degradation. In contrast, green luminescence rises rapidly in the presence of proteasome inhibitors or IKK inhibitors. The rise in red luminescence of CBR is not affected by proteasome or IKK inhibitors, and serves as normalization for cell number and nonspecific effects. Compounds were screened as a concentration-titration series that ranged from 46 uM to 3 nM.
NCGC Assay Protocol Summary: Cells were seeded in 1536-well plates at 5000 cells/4uL in IMDM medium containing 0.5% FBS, w/o phenol red, 1% penicillin/streptomycin. Then, 23 nL of compounds or DMSO were delivered to each well using a pin tool. One uL 20ng/ml doxycycline was then dispensed into white solid 1536-well plates and the plates were incubated at 37C/5% C02 in a cell incubator for 4 hrs. Then 4 uL luminescent substrate mix (in-house prepared: 150 mM Tris-Cl, pH 7.6, 3 mM MgCl2, 1% Triton X-100, 5 mM DTT, 0.2 mM CoA, 0.15 mM ATP, 5 mM D-luciferin, final concentrations) was added to each well. The plate was incubated at r.t. for 10-15 min. The plates were measured on a ViewLux plate reader for green luminescence (540/20 nm filter) and red luminescence (618/8 nm filter). The green and red luminescent signals were corrected for red and green luminescence filter overlap using previously determined filter calibration constants (determined using the procedure outlined in the Promega Technical Manual; REF 4). The %Activity was determined from the ratio of corrected green/red luminescent values. MG132 were used as control. […] Red luminescent %Activity was normalized to the difference between red luminesence in basal cells (0%Activity) and zero luminescence (-100% Activity). […]
Potency means the concentration at half of the fitted maximal effect.

SMILES	Potency
CN(C(=O)c1cccc(NC(=O)C2CCN(C(=O)OC(C)(C)C)CC2)c1)C1CCC1	inactive
O=C1OC[C@@H]2CCCN2C(=O)[C@H](CC(=O)N(CCO)Cc2ccccc2)C/C=C\CC[C@@H]1Cc1ccc(F)cc1	inactive
CC(=O)c1ccc(OCCCC(=O)Nc2ccc(C)c(S(=O)(=O)N3CCOCC3)c2)cc1	inactive
C[C@H]1COC(=O)[C@H](CC(=O)OC(C)(C)C)C/C=C\C[C@@H](CC(=O)N[C@H](CO)Cc2ccccc2)C(=O)N1	inactive
CC(C)(C)OC(=O)C[C@@H]1C/C=C\C[C@@H](CC(=O)N(CCO)Cc2ccccc2)C(=O)N[C@H](Cc2ccccc2)COC1=O	inactive
CC1CCC(CN2CCN=C2N(C)C)CC1 (stereo unspecified)	inactive
COCCCNC(=O)CC1C[C@H](C(=O)N2CCCCC2)[C@@]2(CCc3ccccc3)c3[nH]c4ccccc4c3CCN2C1=O (stereo partly specified)	inactive
Cc1c(O)c(C)c2c(c1O)C(=O)C[C@@H](c1ccccc1)O2	inactive
Cc1ccc(N2CC(C(=O)N3CCC4(CC3)CC(=O)c3ccccc3O4)CC2=O)cc1C (stereo unspecified)	inactive
CCOCc1c(C(=O)N2CCN(Cc3ccc(Br)s3)CC2)oc2ccccc12	inactive
Cc1cc(C)cc(OCC(=O)Nc2ccc(N3CCOCC3)cc2N2CCOCC2)c1	inactive
CSCc1nnc(NC(=O)c2ccc(S(=O)(=O)N3CCCCC3C)cc2)o1 (stereo unspecified)	inactive
COC1=C(N2CCOCC2)C(=O)c2ccccc2C1=O	inactive
CN[C@H](C(=O)NC[C@H]1O[C@@H](n2cnc3c(N)ncnc32)[C@H](O)[C@@H]1O)[C@@H](C)OCc1ccccc1	inactive
COC(=O)[C@H](Cc1ccccc1)NC(=O)Nc1ccc(OC)cc1	inactive
CCN(C[C@H]1N[C@@](Cc2ccccc2)(C(=O)OC)[C@H]2C(=O)N(Cc3ccccc3)C(=O)[C@@H]12)C(=O)c1ccc(C)cc1	inactive
COc1ccc(C2CC(=O)Nc3cc(C)c(C)cc32)c(OC)c1OC (stereo unspecified)	inactive
CCN1C(=O)[C@@H]2[C@@H](c3ccc(-c4ccc(OC)cc4)c(OC)c3)N3CCC[C@@]3(C(=O)OC)[C@@H]2C1=O	inactive
Cc1cc(Cl)c2oc(C(=O)N(C)C(C)c3ccccn3)c(C)c2c1 (stereo unspecified)	inactive
CCOC(=O)[C@@H]1[C@H]2COc3ccc(Br)cc3[C@H]2N2C(=O)N(c3ccc(C)cc3)C(=O)[C@@]12C	inactive
O=C(NCCC1CCCCN1S(=O)(=O)c1ccc(Cl)cc1)C(=O)NCc1ccco1 (stereo unspecified)	inactive
Cc1ccc(NS(=O)(=O)c2ccc(C(C)C)cc2)cc1S(=O)(=O)N1CCOCC1	inactive
Cc1cccc(NC(=O)c2ccc(S(=O)(=O)N(C)c3ccccc3)cc2)n1	inactive

SMILES	Potency
COc1ccc(-c2csc3ncnc(N4CCN(S(=O)(=O)c5cccc(F)c5)CC4)c23)cc1	inactive
O=C(COC(=O)c1c(Cl)cccc1Cl)Nc1cccc(S(=O)(=O)NC2=NCCCCC2)c1	inactive
CN(C)C(=O)COC(=O)c1cccc(S(=O)(=O)N2CC3(C)CC2CC(C)(C)C3)c1 (stereo unspecified)	inactive
COc1ccc(/C=C(\C#N)C(=O)NCCCn2ccnc2)cc1	inactive
CCN1C(=O)[C@@H]2[C@@H](c3ccc(-c4ccccc4)cc3)N3CCCC[C@@]3(C(=O)OC)[C@@H]2C1=O	inactive
O=C(CNC(=O)c1ccco1)NNC(=O)c1ccc(Br)cc1	inactive
CCOC(=O)C1CCCN(C(=O)CSc2nnc3nc(C)cc(C)n23)C1 (stereo unspecified)	inactive
CC1Sc2ccc(C(=O)NCc3ccccc3Cl)cc2NC1=O (stereo unspecified)	inactive
COc1ccc(S(=O)(=O)N2CCCCC2)cc1NC(=O)c1cc([N+](=O)[O-])ccc1N1CCOCC1	inactive
COc1cc(OC)cc(C(=O)N[C@H](C(=O)NNC(=O)c2ccc(Br)cc2)C(C)C)c1	inactive
COC(=O)[C@]1(C)N[C@H](c2ccc(-c3ccc(Cl)c(Cl)c3)cc2)[C@@H]2C(=O)N(C)C(=O)[C@@H]21	inactive
CSCCC(NC(=O)c1ccccc1)C(=O)N1CCN(Cc2ccc(Cl)cc2)CC1 (stereo unspecified)	inactive
CN(CC(=O)NC1CCN(Cc2ccccc2)CC1)S(=O)(=O)c1ccc(Cl)s1	inactive
CC(=O)Nc1ccc(S(=O)(=O)NCCC(=O)N2CCN(c3ccccc3Cl)CC2)cc1	inactive
CC(C)(C)OC(=O)Nc1ccc([C@@H](NC(=O)OC(C)(C)C)C(=O)OC(C)(C)C)cc1	inactive
CN(C(=O)c1cccc(NC(=O)Cc2ccc([N+](=O)[O-])cc2)c1)C1CCC1	inactive
CCCCN(CC(=O)Nc1cccc(S(=O)(=O)N2CCCC2)c1)Cc1nc2ccccc2c(=O)[nH]1	inactive
COc1ccc(-c2c(-c3cc(OC)cc(OC)c3)n(C)c3ccc(-c4ccn[nH]4)cc23)cc1	inactive
CC(=O)Nc1ccc(SC[C@H](Cc2ccccc2)N2CC[C@@H](C)CCC2=O)cc1	inactive
COc1ccc(CNC(=O)C[C@H]2C[C@H](C(=O)N3CCOCC3)[C@@]3(CCC4CCCC4)c4[nH]c5ccc(Cl)cc5c4CCN3C2=O)cc1OC	inactive
C=CC[C@@H](CC(=O)N[C@H](CO)Cc1ccccc1)C(=O)N[C@H](C)COC(=O)[C@@H](CC=C)Cc1ccc(F)cc1	inactive
CCN(c1ccccc1)S(=O)(=O)c1ccc(C(=O)Nc2ccccc2OC)cc1	inactive
COc1ccc(CNC(=O)/C(C#N)=C/c2cccc(OC)c2OC)cc1	11.2 µM (active)
